Consider nine compounds from PubChem BioAssay (NCI).

SMILES strings stand for the structures. The panel holds about 83,000 compounds, 20% with a hit somewhere; the sample as a whole holds those more often.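 Each cell line was grown in a 96-well plate and treated with one concentration of compound for 48 hours. Values below 10 were considered active.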 Unmarked numbers belong to inactive results. The source made the active and inactive calls.

Among the test systems are HCT-15 colon; HT29 colon; SNB-75 CNS; SNB-19 CNS; U251 CNS; PC-3 prostate; SK-MEL-5 melanoma; UACC-62 melanoma; LOX IMVI melanoma; SK-MEL-28 melanoma; SK-MEL-2 melanoma; SN12C renal; UO-31 renal; TK-10 renal; ACHN renal; CAKI-1 renal; A498 renal; CCRF-CEM leukemia; MOLT-4 leukemia; EKVX NSCLC.
Assay in all cases: NCI-60 one-dose screen, 48 h (100 = growth as untreated, 0 = no growth, -100 = all killed)
What all share (conditions): 10 µM unless noted

Take `COc1ccc(C(O)c2cc3c(N)c(C(=O)Nc4ccccc4)sc3nc2C)cc1` (centres undefined): the growth was 9.94% (active) in the test with HCT-15 colon; -22% (active) in the test with HT29 colon; -7.27% (active) in the test with SNB-75 CNS; 24.6% in the test with SNB-19 CNS; 5.4% (active) with U251 CNS; 17.4% in the test on PC-3 prostate. In addition, the growth in the test with SK-MEL-5 melanoma was -31.9% (active); with UACC-62 melanoma, 19.6%; in the test with LOX IMVI melanoma it was 34.6%; with SK-MEL-28 melanoma, 68.1%; in the test with SK-MEL-2 melanoma, 9.47% (active); with SN12C renal, 21.5%. Besides, the growth was 19.1% in the test on UO-31 renal; 44.2% in the test on TK-10 renal; 25.7% in the test with ACHN renal; 15.1% in the test with CAKI-1 renal; -20.8% (active) in the test on A498 renal; 4.7% (active) in the test on CCRF-CEM leukemia. The growth with MOLT-4 leukemia is 11.4%.
On to `N#CC1=C(N)Oc2c(ccc3ccccc23)C1c1ccc([N+](=O)[O-])cc1` (centres undefined), for which the growth with HCT-15 colon is 41.5%; with HT29 colon, 90.3%; in the test with SNB-75 CNS, 44.8%; with SNB-19 CNS it was 87.8%; in the test with U251 CNS, 89.8%; with PC-3 prostate, 65.4%. In addition, the growth in the test with SK-MEL-5 melanoma was 86%; in the test on UACC-62 melanoma, 65.6%; with LOX IMVI melanoma, 59.1%; in the test on SK-MEL-28 melanoma it was 89.3%; with SK-MEL-2 melanoma it was 86%; with SN12C renal, 90.4%. The growth in the test on UO-31 renal was 54.7%; in the test with TK-10 renal, 145%; in the test with ACHN renal it was 90.3%; in the test with CAKI-1 renal it was 41.6%; in the test with CCRF-CEM leukemia, 66.9%; in the test with MOLT-4 leukemia it was 58.6%.
As for `COc1cc2nc(-c3ccc(C#N)cc3)[nH]c(=O)c2cc1OC`, the growth with HCT-15 colon was 107%; in the test with HT29 colon it was 113%; in the test on SNB-75 CNS it was 109%; in the test with SNB-19 CNS, 98.9%; in the test on U251 CNS it was 100%; in the test on PC-3 prostate, 105%. In addition, the growth is 96.8% in the test on SK-MEL-5 melanoma; 87.8% with UACC-62 melanoma; 90.8% in the test on LOX IMVI melanoma; 102% in the test on SK-MEL-28 melanoma; 128% in the test on SK-MEL-2 melanoma; 91.7% with SN12C renal. Moreover, the growth in the test on UO-31 renal is 97.4%; in the test with TK-10 renal, 271%; in the test with ACHN renal, 118%; in the test with CAKI-1 renal, 92%; with A498 renal, 120%; in the test on CCRF-CEM leukemia it was 188%.
`Cn1c(COC(=O)NCCn2ccnc2)nc2c(N3CCOCC3)nc(-c3ccccc3)nc21`: the growth in the test with HCT-15 colon is -51.3% (active); with HT29 colon, -12.1% (active); with SNB-75 CNS, -89.9% (active); in the test on SNB-19 CNS, 8.21% (active); with U251 CNS, -61% (active); in the test with PC-3 prostate, -74.7% (active). Also, the growth with SK-MEL-5 melanoma is -96% (active); with UACC-62 melanoma, -93.9% (active); in the test with LOX IMVI melanoma, -88.9% (active); in the test with SK-MEL-28 melanoma, -98.8% (active); in the test on SK-MEL-2 melanoma, -69.6% (active); in the test on EKVX NSCLC it was -64.5% (active). The growth is -100% (active) in the test with UO-31 renal; -83.3% (active) with TK-10 renal; -94.2% (active) in the test on CAKI-1 renal; -24.2% (active) with A498 renal; -17.9% (active) with CCRF-CEM leukemia; -10.3% (active) in the test with MOLT-4 leukemia.
With `CCCCCCOc1ccc(/C=N/Nc2cc(C)nc3ccc(Br)cc23)cc1`, the growth is -83.5% (active) with HCT-15 colon; -65.5% (active) with HT29 colon; -94.5% (active) in the test with SNB-75 CNS; -73.7% (active) with SNB-19 CNS; -64.8% (active) with U251 CNS; -73% (active) in the test on PC-3 prostate. For the same compound, the growth in the test with SK-MEL-5 melanoma was 47.3%; in the test with UACC-62 melanoma, 25.8%; in the test with LOX IMVI melanoma, -94.1% (active); in the test with SK-MEL-28 melanoma, -81.9% (active); in the test on SK-MEL-2 melanoma, -14% (active); with SN12C renal, -88.9% (active). The growth was -97.5% (active) in the test with UO-31 renal; -85.7% (active) in the test on TK-10 renal; -98.3% (active) in the test on ACHN renal; -72.4% (active) in the test with CAKI-1 renal; -23.3% (active) in the test with CCRF-CEM leukemia; -51.4% (active) in the test with MOLT-4 leukemia.
On to `CCNNC(=O)[C@@H]1[C@H](c2cc(OC)c(OC)c(OC)c2)c2cc3c(cc2[C@H](O)[C@H]1CO)OCO3`, for which the growth is 5.4% (active) in the test on HCT-15 colon; -10% (active) with HT29 colon; 30.3% with SNB-75 CNS; 35.6% in the test with SNB-19 CNS; 12.7% with U251 CNS; 12.5% in the test with PC-3 prostate. Further, the growth in the test on SK-MEL-5 melanoma was -38.8% (active); in the test on UACC-62 melanoma it was 50%; with LOX IMVI melanoma it was 14.4%; with SK-MEL-28 melanoma it was 55%; with SK-MEL-2 melanoma it was 21.6%; with EKVX NSCLC, 44.8%. In addition, the growth in the test with UO-31 renal was 42%; with TK-10 renal it was 41.6%; in the test on ACHN renal it was 28.6%; with CAKI-1 renal it was 29.3%; with CCRF-CEM leukemia, 14.6%; in the test with MOLT-4 leukemia, 12.8%.
With `COc1cc(-c2cc(=O)oc3cc(O)ccc23)cc(OC)c1OC`, the growth in the test on HCT-15 colon is 91.3%; with HT29 colon, 95.1%; in the test with SNB-75 CNS, 74.5%; in the test with SNB-19 CNS it was 95.3%; in the test with U251 CNS it was 96.7%; in the test on PC-3 prostate, 71.9%. Further, the growth in the test with SK-MEL-5 melanoma was 91.4%; with UACC-62 melanoma, 88.1%; in the test with LOX IMVI melanoma it was 97.1%; in the test with SK-MEL-28 melanoma, 99.3%; in the test with SK-MEL-2 melanoma, 101%; in the test on SN12C renal, 79%. Besides, the growth is 72.2% with UO-31 renal; 110% with TK-10 renal; 89.3% in the test with ACHN renal; 74% in the test with CAKI-1 renal; 101% in the test with A498 renal; 92.9% with MOLT-4 leukemia.
Consider `O=C(CCN1CCCC1)Nc1ccc2c(Nc3ccccc3)c3ccccc3nc2c1`, for which the growth is -3.61% (active) in the test on HCT-15 colon; 4.21% (active) with HT29 colon; 10.9% in the test on SNB-75 CNS; 18.4% in the test with SNB-19 CNS; 0.528% (active) with U251 CNS; 19.9% in the test on PC-3 prostate. For the same compound, the growth was 40.4% in the test on SK-MEL-5 melanoma; 30.3% in the test with UACC-62 melanoma; -55.3% (active) in the test with LOX IMVI melanoma; 62.3% in the test on SK-MEL-28 melanoma; 41.4% in the test on SK-MEL-2 melanoma; 13.3% with SN12C renal. For the same compound, the growth is -28.3% (active) in the test with UO-31 renal; 1.74% (active) in the test with TK-10 renal; 1.77% (active) in the test on ACHN renal; -11.9% (active) in the test with CAKI-1 renal; -8.84% (active) in the test on CCRF-CEM leukemia; -4.75% (active) in the test with MOLT-4 leukemia.
Consider `O=C1Nc2ccccc2/C1=C\c1cccc(/C=C2/C(=O)Nc3ccccc32)n1`, for which the growth in the test on HCT-15 colon is -81.3% (active); in the test with HT29 colon, 2.35% (active); in the test on SNB-75 CNS, -71.5% (active); in the test with SNB-19 CNS, -82.7% (active); in the test on U251 CNS, -98.1% (active); in the test with PC-3 prostate it was -28% (active). In addition, the growth is -99.1% (active) with SK-MEL-5 melanoma; -67.3% (active) with UACC-62 melanoma; -88.2% (active) in the test with LOX IMVI melanoma; -88.8% (active) with SK-MEL-28 melanoma; -34% (active) with SK-MEL-2 melanoma; 8.35% (active) in the test with SN12C renal. Moreover, the growth in the test on UO-31 renal is -82.5% (active); in the test on TK-10 renal, -59.3% (active); in the test with ACHN renal, -100% (active); with CAKI-1 renal, -80.7% (active); with A498 renal, -77.7% (active); in the test with CCRF-CEM leukemia, -51.9% (active). In the test on MOLT-4 leukemia, the growth was -30% (active).
